Laboratory results as given in ChEMBL document CHEMBL3988442, “University of Dundee, Small-Polar-MMV Screening Library” (2021).

Experiments:
[1] = biological target: T1, Aspartate--tRNA(Asp/Asn) ligase (Mycobacterium tuberculosis (strain ATCC 25618 / H37Rv)) (UniProt P9WFW3); assay: Assay for Asp RNA synthetase-1 from Mycobacterium tuberculosis; assay type: functional; design: scale not given: direction of the effect not stated beside the values; conditions: 30 µM; note: in the data most compounds retested in dose-response had high values
T1 sequence (whole entry): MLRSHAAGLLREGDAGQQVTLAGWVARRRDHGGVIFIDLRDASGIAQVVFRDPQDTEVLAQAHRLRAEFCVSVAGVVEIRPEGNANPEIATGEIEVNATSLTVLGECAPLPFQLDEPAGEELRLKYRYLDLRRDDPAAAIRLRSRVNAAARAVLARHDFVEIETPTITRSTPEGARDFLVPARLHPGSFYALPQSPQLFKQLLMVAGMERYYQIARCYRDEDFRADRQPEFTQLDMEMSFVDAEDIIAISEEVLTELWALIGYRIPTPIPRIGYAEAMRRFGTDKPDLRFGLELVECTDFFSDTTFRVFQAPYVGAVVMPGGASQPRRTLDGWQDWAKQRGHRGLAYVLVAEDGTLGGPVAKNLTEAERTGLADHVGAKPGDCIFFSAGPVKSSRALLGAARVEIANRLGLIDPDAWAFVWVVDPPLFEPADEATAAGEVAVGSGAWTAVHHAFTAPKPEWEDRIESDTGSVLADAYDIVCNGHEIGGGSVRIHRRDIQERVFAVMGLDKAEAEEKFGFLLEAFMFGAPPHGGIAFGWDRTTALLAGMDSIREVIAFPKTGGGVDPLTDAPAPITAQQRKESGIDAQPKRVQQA

[2] = biological target: Shiga toxin 2 (Escherichia coli O157:H7) (UniProt P09385+P09386); assay: E. coli 0.157:H7 Shiga Toxin SOP - stx2 screening assay; assay type: functional; design: scale not given: direction of the effect not stated beside the values; conditions: 30 µM

| SMILES | Percent Effect [1] | Percent Effect [2] |
| --- | --- | --- |
| O=C(NCc1ccccn1)c1nnn(-c2ccc(Br)cc2)n1 | -5.38% | -13.6% |
| O=C(NCc1cccnc1)C1CC(=O)N(CC2CC2)C1 (stereo unspecified) | -3.29% | -8.28% |
| O=C(CCOc1ccccc1)N1CCC(Nc2cccnn2)CC1 | 4.24% | 6.7% |
| OC1(Cn2ccc3ncccc32)CCN(Cc2ccccn2)CC1 | 11.7% | -31.8% |
| COc1ccc(CCN2CCCC2Cn2nc(C)nc2C)cc1 (stereo unspecified) | -3.2% | -22.5% |
| O=C(c1ccc[nH]1)N1CCC2(CC1)C(=O)Nc1ccccc12 | -1.68% | 16.7% |
| Cc1nc(C)n(CC2CCCN(Cc3nc(C)c(C)o3)C2)n1 (stereo unspecified) | 7.92% | 5.16% |
| CC(C)C(NC(=O)Cn1ccc(=O)n(C)c1=O)c1ccc(F)cc1 (stereo unspecified) | 4.7% | -13.7% |
| CCCNCc1cc2c(C)cc(C)cc2n2c(=O)n(C)nc12 | -5.73% | -11.4% |
| CC(Cn1cccn1)NC(=O)Nc1ccc(N(C)C)nc1 (stereo unspecified) | 1.98% | -47.5% |
| Cc1cc(CC(=O)N(CC2CN(C)CCO2)c2nccs2)no1 (stereo unspecified) | -0.67% | -18.7% |
| CC1(C)Cc2ccccc2-c2nc(NCCO)[nH]c(=O)c21 | 3.08% | 0.00332% |
| CN1C(=O)CC(c2cnn(C)c2)C12CCN(C(=O)C1CC=CC1)CC2 (stereo unspecified) | -2.73% | -0.198% |
| COCCNC(=O)c1cc2c(s1)CCN2C(=O)c1ccccc1 | 0.0582% | -56.3% |
| Cc1nn(CC(=O)N2CCC(Nc3cccnn3)CC2)c(C)c1Cl | -1.63% | -23.6% |
| O=C(c1ccn(-c2ccccc2Cl)n1)N1CCSCC1 | 1.45% | 8.96% |
| Cc1ccc(NC(=O)N2CCC(NC(=O)c3ccc(C)o3)CC2)cc1 | -0.605% | 25.3% |
| CCCC(C)(C)NC(=O)c1ccc(CC2CC(=O)NC2=O)cc1 (stereo unspecified) | -0.604% | -9.64% |
| CCOc1ccc(C(=O)NS(=O)(=O)c2cncc(Br)c2)cc1OC | -5.81% | -12% |
| CN(C)CC1CN(Cc2nnc(-c3ccccc3Cl)o2)CCO1 (stereo unspecified) | -1.66% | -41.7% |
| CC(NC(=O)NCCCn1cncn1)c1ccccc1Cl (stereo unspecified) | 9.3% | -26.7% |
| Cc1ccc2c(c1)c(CNC(=O)C1CCN(C(C)C)CC1)nn2C | -0.814% | -2.96% |
| CCn1cc(CN2CC3CCCN3C[C@H]2C)c(C)n1 (stereo partly specified) | 1.26% | -7.87% |
